Laboratory results published in PubChem BioAssay AID588579 (National Center for Advancing Translational Sciences (NCATS), 2011).
Where “and” joins values, the source holds several entries; their conditions need not be identical. Equal entries are not always repeated. In all, about 400,000 compounds went through this assay and about 2,200 (0.55%) were called active. About 1% were inconclusive and are not listed. The sample holds actives, similar compounds and a random draw of the others, so the mix is not that of the screen. Calls follow the shape of the dose curve; as a rule, active = well fitted inhibition curve with a large enough effect; inconclusive = small, poorly fitted or top-dose-only effect, or another doubt; inactive = no such curve, though single readings can be large or run the other way.

What follows are compounds tested against DNA polymerase kappa (Homo sapiens) (UniProt Q9UBT6) (assay: qHTS for Inhibitors of Polymerase Kappa). Details: purified Pol kappa, fluorescent DNA synthesis assay, 10 min; series mostly up to 107 µM; activity, negative = inhibition: at the top concentration.
Method in brief: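 First, compounds were pin-transferred onto 10 nM Pol kappa. After 15 min at room temperature, substrate was added to 50 nM final. Fluorescence was then measured kinetically at 0 and 10 min.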
% is scaled to controls: 0 for no effect and ±100 for the full control effect; potency is read from the fitted curve at half-maximal effect.

Chain of DNA polymerase kappa (Homo sapiens) (Q9UBT6 whole entry, looked up): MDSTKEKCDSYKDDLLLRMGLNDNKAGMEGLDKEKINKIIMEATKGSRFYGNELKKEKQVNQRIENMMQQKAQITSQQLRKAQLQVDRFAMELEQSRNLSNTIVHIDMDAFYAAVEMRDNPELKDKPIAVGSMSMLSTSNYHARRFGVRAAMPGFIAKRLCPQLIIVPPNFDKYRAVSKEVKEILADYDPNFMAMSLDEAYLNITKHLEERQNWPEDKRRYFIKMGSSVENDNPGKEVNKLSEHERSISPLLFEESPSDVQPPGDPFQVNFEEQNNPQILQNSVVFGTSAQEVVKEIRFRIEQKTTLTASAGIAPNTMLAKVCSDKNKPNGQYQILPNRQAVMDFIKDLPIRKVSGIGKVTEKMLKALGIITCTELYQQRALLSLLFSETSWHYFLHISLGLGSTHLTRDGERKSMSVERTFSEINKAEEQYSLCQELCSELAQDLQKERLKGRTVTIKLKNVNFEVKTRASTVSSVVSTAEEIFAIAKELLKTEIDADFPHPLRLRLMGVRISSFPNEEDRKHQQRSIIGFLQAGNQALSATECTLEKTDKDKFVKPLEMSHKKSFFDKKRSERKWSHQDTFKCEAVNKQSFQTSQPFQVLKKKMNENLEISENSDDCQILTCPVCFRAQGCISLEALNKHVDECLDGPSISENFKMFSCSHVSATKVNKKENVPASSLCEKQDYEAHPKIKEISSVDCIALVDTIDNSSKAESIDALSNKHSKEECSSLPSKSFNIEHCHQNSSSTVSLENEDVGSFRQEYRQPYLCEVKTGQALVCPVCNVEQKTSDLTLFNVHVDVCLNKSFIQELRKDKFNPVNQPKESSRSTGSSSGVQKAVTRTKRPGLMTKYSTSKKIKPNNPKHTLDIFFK

SMILES | activity, negative = inhibition | Potency
COc1ccc(CC(=O)Nc2sc(Cc3ccccc3)c(C)c2C(N)=O)cc1 | -3.59% (inactive) | –
CC(C)[C@@H]1NC(=O)[C@H](Cc2ccccc2)NC(=O)[C@@H](CC(=O)O)NC(=O)CNC(=O)[C@H](CCCNC(=N)N)NC1=O | 4% [at 19.4 µM] (inactive) | –
C=C1C=C(C(F)F)n2ncc(C(=O)NCCc3ccccc3OC)c2N1 | 1.69% (inactive) | –
O=c1cc(-c2ccc(O)c(O)c2)oc2cccc(O)c12 | – | 6.31 µM (active)
COCCNc1ccnc(-c2cccc(NS(C)(=O)=O)c2)n1 | -1.6% [at 60.1 µM] (inactive) | –
Cc1ccc(Nc2nnc(-c3ccc(C)c(S(=O)(=O)N4CCCCC4)c3)c3ccccc23)cc1 | 2.95% (inactive) | –
Cc1ccc(S(=O)(=O)N2CCCC2C(=O)OCc2nc3sc(C)c(C)c3c(=O)[nH]2)cc1 (stereo not drawn) | -2.3% (inactive) | –
CC(C)=CCC[C@]1(C)[C@@H](CC=C(C)C)C[C@@]2(CC=C(C)C)C(=O)[C@]1(C(=O)C(C)C)C(=O)C(CC=C(C)C)=C2O | -7.28% [at 19.4 µM] (inactive) | –
Cc1csc(-c2nc3ccccc3n2C)n1 | -4.55% [at 19.4 µM] (inactive) | –
O=c1ccn([C@@H]2O[C@H](COP(=O)(O)OP(=O)(O)OP(=O)(O)O)[C@@H](O)[C@H]2O)c(=O)[nH]1 | 4.9% [at 19.4 µM] (inactive) | –
O=C1NN(c2ccccc2)C(=O)/C1=C/c1ccc(-c2cccc(C(=O)O)c2)o1 | – | 44.7 µM (active)
COCCNC(=O)Nc1ccc2nc(-c3ccco3)c(-c3ccco3)nc2c1 | – | 3.16 µM (active)
CN(C)CCNC(=O)c1ccc(Cl)c2cc3ccccc3nc12 | – | 50.1 µM (active)
O=C(C[n+]1ccncc1)c1ccc2c(c1)CCCC2 | 6.4% (inactive) | –
COCCn1c(=O)c(-c2cc(F)cc(F)c2)nc2cnc(N3CCNCC3)nc21 | 1.68% [at 60.1 µM] (inactive) | –
O=C1COc2ccc(-c3csc(-c4ccc(Cl)cc4)n3)cc2N1 | -13.5% (inactive) | –
CN(C)[C@@H]1C(=O)C(C(N)=O)=C(O)[C@@]2(O)C(=O)C3=C(O)c4c(O)ccc(Cl)c4[C@@H](O)[C@H]3C[C@@H]12 | – | 89.1 µM (active)
COc1ccc(CC(N)C(=O)NC2C(O)[C@H](n3cnc4c(N(C)C)ncnc43)O[C@@H]2CO)cc1 (stereo partly drawn) | 3.17% [at 19.4 µM] (inactive) | –
COc1ccc(/C=C/c2ccnc3ccccc23)cc1OC | -24% (inactive) | –
COc1ccc2[nH]c3c(C)c4cc[n+](C)cc4c(C)c3c2c1 | – | 2.38 µM (active) and 11.2 µM (active)
Cc1cc[n+](C2CCCCC2)cc1 | 4.95% (inactive) | –
O=C(Nc1cccc(C(F)(F)F)c1)c1cc(Br)cc(Br)c1O | -0.617% [at 19.4 µM] (inactive) | –
CC1CCN(C(=O)COC(=O)CCC(=O)c2cccs2)CC1 | -7.82% (inactive) | –
CCN(CC)Cc1nc2sc(C)c(C)c2c(=O)[nH]1 | 3.84% (inactive) | –
O=c1nc2s/c(=C\c3ccco3)c(=O)n2nc1Cc1ccccc1 | – | 31.6 µM (active)
CCN(C(=O)COC(=O)CCC(=O)c1cccs1)C1CCCCC1 | -3.1% (inactive) | –

SMILES | activity, negative = inhibition | Potency
CCc1nnc(NC(=O)CCC(=O)NCc2ccccc2OC)s1 | -16.7% (inactive) | –
COc1cc2nc(Cl)nc(NC3CC3)c2cc1OC | -19.7% (inactive) | –
CN(c1ccccc1)S(=O)(=O)c1ccc(Cl)c(C(=O)OCC(=O)N2CCOCC2)c1 | 8.17% (inactive) | –
NC(=O)C(=O)N/N=C/c1ccc([N+](=O)[O-])o1 | 1.45% [at 60.1 µM] (inactive) | –
COc1ccc(OC)c([C@H](O)CNC(=O)CN)c1 | -13.4% [at 19.4 µM] (inactive) | –
CCCCOc1ccc(C(=O)NO)cc1 | 2.38% (inactive) | –
CC(=O)OCC(=O)C1CCC2C3CCC4=CC(=O)CC[C@@]4(C)C3CC[C@]12C (stereo partly drawn) | -6.68% [at 60.1 µM] (inactive) | –
C=C1C(=CC=C2CCC[C@@]3(C)[C@@H]2CC[C@H]3[C@H](C)CCCC(C)C)C[C@@H](O)C[C@@H]1O | -13.8% [at 19.4 µM] (inactive) | –
COc1ccccc1CNc1nc(-c2c(C)noc2C)nc2ccccc12 | -6.77% [at 60.1 µM] (inactive) | –
CNc1ncnc2ccc(-c3cccc(NS(C)(=O)=O)c3)cc12 | -3.17% [at 60.1 µM] (inactive) | –
CC(=O)c1ccc(NC(=O)CSc2nnc(NC(=O)Nc3ccccc3)s2)cc1 | 5.47% [at 60.1 µM] (inactive) | –
CCC(CCC(C)C1CCC2C3CC=C4CC(O)CC[C@@]4(C)C3CC[C@@]12C)C(C)C (stereo partly drawn) | 8.1% [at 19.4 µM] (inactive) | –
O=C(/C=C/c1cccc(F)c1)NC1CC1 | 10.9% [at 19.4 µM] (inactive) | –
O=c1c(-c2cccs2)nc2cnc(Oc3ccccc3)nc2n1-c1ccccc1 | 8.26% [at 60.1 µM] (inactive) | –
Cc1cc(N(C)C)nc(Cl)n1 | -8.53% [at 12 µM] (inactive) | –
COc1ccc(/C=C/c2ccccn2)cc1OC | -24.3% (inactive) | –
Cc1cn([C@H]2CC(F)[C@@H](CO)O2)c(=O)[nH]c1=O (stereo partly drawn) | -4.8% [at 19.4 µM] (inactive) | –
CCCCCCCC/C=C\CCCCCCCC(=O)OC[C@H](CO)OC(C)=O | 0.528% [at 19.4 µM] (inactive) | –
C=C(C)C1CC=C(C)C(O)C1 (stereo not drawn) | -10.7% [at 60.1 µM] (inactive) | –
CCC(C)N(c1ccc(/C=C/c2ccnc3ccccc23)cc1)C(C)CC (stereo not drawn) | -5.7% (inactive) | –
CCCCC/C=C\CC1OC1CCCCCCCC(=O)O (stereo not drawn) | -0.735% [at 19.4 µM] (inactive) | –
COc1cc(C(=O)N2CCOCC2)cc(OC)c1OC | -0.831% [at 19.4 µM] (inactive) and 0.0712% [at 19.4 µM] (inactive) | –
COc1ccc(Cl)cc1NC(=O)CCS(=O)(=O)c1ccc(Br)cc1 | – | 79.4 µM (active)
Cc1cc2oc(=O)cc(-c3ccccc3)c2c(C)c1/C=C/c1ccc(F)cc1 | -17.6% [at 60.1 µM] (inactive) | –
CC(=O)c1ccc(S(=O)(=O)N2CCN(C(=O)/C=C/c3ccc4ccccc4n3)CC2)cc1 | – | 79.4 µM (active)
CN(C(=O)CSc1nnc(NC(=O)Nc2ccccc2)s1)c1ccccc1 | -11.2% [at 60.1 µM] (inactive) | –

SMILES | activity, negative = inhibition | Potency
CSc1n[nH]c(-c2ccco2)n1 | -8.42% (inactive) | –
CN1C(=O)/C(=C/c2ccco2)SC1=Nc1cccc(C(=O)O)c1 | – | 20 µM (active)
COc1ccc2[nH]c(C(=O)N/N=C/c3cc(OC)c(OC)c(OC)c3)cc2c1 | – | 50.1 µM (active)
CC1(C)N=C(SCc2ccccc2Cl)c2ccccc2N1 | -2.08% (inactive) | –
Nc1nc2c(nc(Cl)n2C2OC(CO)C(O)C2O)c(=O)[nH]1 (stereo not drawn) | -1.67% [at 60.1 µM] (inactive) | –
NC(=O)Nc1ccc(/C=C/c2ccnc3ccccc23)cc1 | 3.65% (inactive) | –
Cc1ccc(-c2ncc(Cl)cc2-c2ccc(S(C)(=O)=O)cc2)cn1 | 1.36% [at 60.1 µM] (inactive) | –
Cc1ccc(-c2nnc(Nc3ccc(C(=O)N(C)C)cc3)c3ccccc23)cc1S(N)(=O)=O | -16% (inactive) | –
O=P(O)(O)C(O)c1ccc2ccccc2c1 (stereo not drawn) | 8.31% [at 19.4 µM] (inactive) | –
O=C(O)c1cccc(N=NN2CCCCCC2)c1 | -8.29% (inactive) | –
COc1ccccc1CNc1ccnc(-c2c(C)noc2C)n1 | 5.78% [at 60.1 µM] (inactive) | –
C=C1C=C(C)n2ncc(C(=O)Nc3ccccc3O)c2N1 | -24.3% (inactive) | –
C=CC(=O)c1ccc2ccccc2c1 | 7.32% [at 19.4 µM] (inactive) | –
O=C(CSC(=S)N1CCCCC1)c1c(F)cccc1F | 7.44% (inactive) | –
O=C(CSC(=S)N1CCOCC1)c1cc(Br)cc(Br)c1O | – | 79.4 µM (active)
C=CCOC(=O)C(=C)C | 16.8% [at 60.1 µM] (inactive) | –
O=C(COC(=O)c1cc(S(=O)(=O)N2CCOCC2)ccc1Cl)NCCc1ccccc1 | -3.4% (inactive) | –
Cn1c(N)c(C(=O)COC(=O)c2ccccc2NCc2ccco2)c(=O)n(C)c1=O | 6.37% (inactive) | –
CN(C)c1ccc(C=Nc2ccc(/C=C/c3ccnc4ccccc34)cc2)cc1 | -10.6% (inactive) | –
COc1ccccc1-n1c(-c2cc(-c3ccco3)[nH]n2)n[nH]c1=S | – | 17.8 µM (active)
COC(=O)N1CCC2(CCCN(c3ccncc3)C2)CC1 | -15.3% [at 60.1 µM] (inactive) | –
O=C(Nc1cccc(F)c1)N1CCC2(CC1)CCN(S(=O)(=O)c1ccccc1)CC2 | -9.65% [at 60.1 µM] (inactive) | –
OCCN1CCN(CC/C=C2\c3ccccc3Sc3ccc(C(F)(F)F)cc32)CC1 | -8.78% [at 12 µM] (inactive) | –
O=C(c1cc2cc(Br)cc(Br)c2oc1=O)N1CCOCC1 | -6.06% (inactive) | –
CC(C)(C)C1CCC(NC(=O)c2cnn3c2NC(=C2CC2)C=C3C(F)F)CC1 (stereo not drawn) | -4.04% (inactive) | –
CN=C1S/C(=C\c2c(OC)cc(OC)cc2OC)C(=O)N1C | 3.05% (inactive) | –

SMILES | activity, negative = inhibition | Potency
O=C1OC(C(O)CO)C(O)=C1O (stereo not drawn) | 1.05% [at 60.1 µM] (inactive) | –
COc1ccc2c(=O)cc(-c3ccccc3)oc2c1O | -8.18% [at 19.4 µM] (inactive) | –
Cc1c(S(=O)(=O)O)oc2c1C(=O)C(=O)c1c-2ccc2c1CCCC2(C)C | – | 35.5 µM (active)
COc1ccccc1OCCOc1ccc(/C=C2\C(=N)N3N=C(C)SC3=NC2=O)cc1 | -11.3% (inactive) | –
Cc1cc(/C=N/Nc2ccc([N+](=O)[O-])cn2)c(C)n1-c1cccc(C(=O)O)c1 | – | 70.8 µM (active)
Cc1ccccc1NC(=O)Cn1c(=O)n(CCc2ccccc2)c(=O)c2ccccc21 | 2.94% (inactive) | –
Oc1ccc(Cl)c2c1CCC2 | 2.83% [at 19.4 µM] (inactive) | –
COc1ccc(/C=C/C(=O)c2cc(Br)ccc(=O)c2O)cc1 | – | 25.1 µM (active)
Clc1ccccc1CSc1nncn2c1cc1occc12 | -18.1% (inactive) | –
CC(C)[C@H]1CC[C@@H](C)C[C@H]1O | -5.92% [at 19.4 µM] (inactive) | –
Nc1ncnc2nnsc12 | -11.5% (inactive) | –
Nc1nc(N)c(N=O)c(N)n1 | -14.6% (inactive) | –
CCCCC/C=C\C/C=C\CCCCCCCCCC(=O)O | 1.81% [at 19.4 µM] (inactive) | –
CC(=O)NC(=O)c1ccccc1O | -8.55% [at 19.4 µM] (inactive) | –
Cc1cccc(-c2cc(=O)c3cc(C)ccc3o2)c1 | -11.6% [at 19.4 µM] (inactive) | –
Cc1cccc(CN2Cc3cccc4c3[C@H](C=CC4)CC2=S)c1 | -2.46% (inactive) | –
Cc1nc2cnc(N3CCN(C)CC3)nc2n(C[C@H]2CCCO2)c1=O | 1.75% [at 60.1 µM] (inactive) | –
O=C1C(c2[nH]c3ccccc3c2O)=Nc2ccccc21 | -10.8% [at 19.4 µM] (inactive) | –
C1=C(N2CCOCC2)/C(=C/c2nc3ccccc3[nH]2)CC1 | – | 79.4 µM (active)
CCOC(=O)c1cc2cc(-c3c(C(=O)OCC)oc4cc(O)cc(O)c4c3=O)ccc2o1 | -9.29% (inactive) | –
CC(=O)c1sc2nc(SCC(=O)N3CCCCC3)[nH]c(=O)c2c1C | – | 79.4 µM (active)
O=c1c(-c2ccc3c(c2)OCCO3)c(C(F)(F)F)oc2cc(O)cc(O)c12 | -13.6% (inactive) | –
COc1ccc(-n2c(SCC(=O)NCc3ccco3)nnc2-c2c[nH]c3ccccc23)cc1 | -8.14% (inactive) | –
Cc1cc(C)c2nc(-c3ccco3)cc(C(=O)O)c2c1 | – | 22.4 µM (active)
Cc1nn2c3cc(N4CCOCC4)ccc3nc2c2ccccc12 | -17.6% (inactive) | –
